ABCB6 inh 2 – human ABCB6 transporter inhibition | 360,000 tested, 0.19% active | fluorescence ratio to DMSO, % at 10 µM | AID 602162 | K562-ABCB6 porphyrin accumulation, flow cytometry, 1 h; active compounds read low;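 active = fluorescence ratio to DMSO below 75%, the collection mean minus 3 SD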;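 also: signal is porphyrin accumulated inside mitochondria; 100% equals median channel fluorescence of DMSO control wells; lower ratio means ABCB6 inhibition with less porphyrin fluorescence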
NRP1-CendR mod – modulators of CendR peptide binding to human neuropilin-1; O14786; 360,000 tested, 0.85% active; FAM-RPARPAR peptide binding to NRP-1, fluorescence polarization; inhibition, % at 25 µM;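 active = inhibition or corrected inhibition above about 18%, plus a signal ratio from 0.5 to 1.5, limit read from the data, passing the limit was not always enough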
GSIS activator – GLuc luminescence reporter in INS-1E cells, primary screen for activators of glucose-dependent secretion of insulin | activation, % at 16.6 µM | AID 743287 | 370,000 tested, 0.61% active | INS-1E GLuc reporter insulin secretion, 2-3 h;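 active = lowest replicate activation of at least 40%, so every replicate reaches that level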;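 also: 0% = median of neutral control wells and 100% = median of IBMX positive control wells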
ARNT-TACC3 inh – disruptors of human ARNT/TACC3 interaction; inhibition, % at 9.99 µM; Q9Y6A5; 390,000 tested, 0.66% active; AlphaScreen His-ARNT PAS-B/GST-TACC3 binding, luminescence; TACC3 fragment carries E629A point mutation;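 active = mean inhibition of replicates at least 50% and at least half of replicates each reaching 50%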;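 also: 0% = complete ARNT plus TACC3 wells and 100% = ARNT alone without TACC3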
hiPSC survival – hiPSC single-cell survival enhancement; ATPlite luminescence; 100% = ROCK inhibitor wells, 0% = DMSO; survival enhancement, % at 20 µM; 360,000 tested, 0.044% active; AID 602274; in the data active = survival enhancement above about 18%;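 also: cells exposed to compounds for 16 hours before the ATP read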
* hit, by the source's call; x = not tested or not shown. A selection: hits, their analogues and other compounds. The true share with any hit is near 1.8%.

SMILES | ABCB6 inh 2 | NRP1-CendR mod | GSIS activator | ARNT-TACC3 inh | hiPSC survival
CC1=C(C(=O)N2CCCCCC2)CC(CC(=O)NCCN2CCOCC2)C(=O)N1Cc1ccccc1 (stereo not given) | 99 | 29* | -3 | x | 0
O=C(Nc1ccccc1)Nc1nc(-c2ccccc2)cs1 | 87 | -29 | x | 8 | -1
Cc1ccc(C(=O)NCC(=O)Nc2cc(C)ccn2)cc1 | 101 | -6 | -6 | -5 | 0
O=C(CSc1n[nH]c(-c2cccnc2)n1)Nc1ccccc1 | 90 | -2 | x | 3 | 2
CCCCC1=CC2=C(c3ccco3)C(=O)C(C)(OC(=O)c3ccc(OC)cc3)C(=O)C2=CN1CCOC (stereo not given) | 98 | 28* | 2 | -3 | 3
COc1cc2c(cc1OC)-c1cc(Nc3ccc(N(C)C)cc3)nc(=O)n1CC2 | 99 | -6 | 79* | 45* | 0
O=C(Cn1cccc1)Nc1ccc(OC(F)(F)F)cc1 | 102 | 15 | -37 | -13 | 11
CCOc1ccc(OCC)c(NC(=O)C2CCN(S(=O)(=O)c3cnc[nH]3)CC2)c1 | 87 | 21* | x | -1 | -2
COCCN(C(=O)CN1CCc2ccccc21)c1c(N)n(Cc2ccccc2)c(=O)[nH]c1=O | 111 | -74 | 30 | -1 | 0
Cc1ccccc1-c1ccc([C@@H]2[C@H](CO)N3C(=O)CN(C(=O)NC4CCCC4)C[C@@H]23)cc1 | x | x | -17 | x | x
COc1ccc(C(O)c2nc(-c3ccc(OC)c(OC)c3)cs2)cc1 (stereo not given) | 97 | 16 | 66* | x | 0
CCCNC(=O)C[C@@H]1CC[C@H]2[C@@H](COc3ccc(NC(=O)NC(C)C)cc3C(=O)N2C)O1 | x | x | -2 | -4 | x
O=C(O)C[C@@H]1CC[C@H](NC(=O)Nc2ccccc2)[C@@H](CO)O1 | x | x | -1 | -10 | x
COc1ccc(N2C(=O)C3C4C=CC(C5CC45)C3C2=O)c([N+](=O)[O-])c1 (stereo not given) | 106 | 33* | x | -2 | 4
Cc1cccc(Cn2c(N(C)Cc3ccccc3)nc3c2c(=O)[nH]c(=O)n3C)c1 | 99 | 26* | x | 0 | 0
CCN(CC)C(=O)Cn1cc(C(=O)C(=O)N2CCN(Cc3ccccc3)CC2)c2ccccc21 | 96 | 1 | 60* | 1 | 1
CC1(C)OC(=O)C=C[C@]2(C)[C@H]3CC[C@@]4(C)[C@H](C(=O)O)OC(=O)[C@H]5O[C@]54[C@]3(C)C(=O)C[C@@H]12 | 99 | 22* | 5 | -7 | 2
C[C@@H]1CCCCO[C@H](CN(C)S(=O)(=O)c2cccs2)[C@@H](C)CN([C@H](C)CO)C(=O)c2cc(NC(=O)c3ccncc3)ccc2O1 | x | x | 1 | -2 | x
N#Cc1sc2nc3c(c(-c4cccnc4)c2c1N)CCC3 | 103 | -22 | 46* | 1 | 6
COC(=O)[C@H](CCSC)NC(=O)Nc1ccc(OC)c(Cl)c1 | 98 | 24* | x | 4 | 1
C[C@@H]1CCCCO[C@@H](CN(C)Cc2ccc3c(c2)OCO3)[C@H](C)CN([C@@H](C)CO)C(=O)c2cc(NC(=O)Nc3ccc(C(F)(F)F)cc3)ccc2O1 | x | x | 15 | 42 | x
COc1ccccc1CNC(=O)C[C@H]1CC[C@H]2[C@@H](COC[C@H](O)CN2Cc2cccc(-c3ccncc3)c2)O1 | x | x | -3 | 6 | x
O=S(=O)(N[C@H]1CC[C@H](CCNS(=O)(=O)c2ccccc2Cl)O[C@@H]1CO)c1ccccc1 | x | x | -23 | 21 | x
CC(/C=C/C=C/c1ccccc1)=N/NC(=O)CNc1ccccc1C | 91 | -10 | 136* | -4 | 1
COc1ccc(NC(=O)C(CC(=O)O)Cc2ccccc2)cc1 (stereo not given) | 90 | -21 | x | -7 | -2
SMILES | ABCB6 inh 2 | NRP1-CendR mod | GSIS activator | ARNT-TACC3 inh | hiPSC survival
CC(OC(=O)c1cccc(S(=O)(=O)N2CCN(C)CC2)c1)C(=O)Nc1ccc(C(N)=O)cc1 (stereo not given) | 100 | -6 | 19 | -11 | 21*
COc1cc(CNCCN2CCOCC2)ccc1OCc1ccc(Cl)cc1Cl | 96 | -7 | -13 | 1 | -5
O=C(NCCC(=O)N1CCCC(C(F)(F)F)C1)c1ccc(Br)cc1 (stereo not given) | 97 | 28* | -1 | -6 | 0
C=CCn1nc([N+](=O)[O-])nc1Sc1cccc2cccnc12 | 90 | -10 | x | 74* | 1
COc1ccc(C2=Nn3c(nnc3-c3ccncc3)SC2)cc1OC | 101 | -9 | 85* | 8 | -2
Cc1ccccc1-c1cnc2c(c1)C(=O)N([C@H](C)CO)C[C@H](C)[C@@H](CN(C)Cc1cncnc1)O2 | x | x | 2 | -9 | x
O=C(O)c1cc(=S)nc[nH]1 | 91 | 5 | 3 | 73* | -2
C[C@H]1CN([C@@H](C)CO)S(=O)(=O)c2ccc(-c3cccc(C(=O)N(C)C)c3)cc2O[C@H]1CN(C)C(=O)Cc1ccccn1 | x | x | 1 | -8 | x
Cc1c(Cl)cnc(NC(=O)COC(=O)[C@H](C)NC(=O)c2ccccc2)c1Cl | 102 | 26* | -2 | 3 | 8
COc1cc(Nc2cccc(-c3ccccc3)n2)cc(OC)c1OC | 100 | 30* | -39 | x | 0
Nc1nc(N)nc(-c2ccc(Cl)cc2)n1 | 94 | -7 | 47* | -6 | 0
COc1cccc(C(=O)Nc2ccc3c(c2)C(=O)N(C)C[C@H](OC)[C@@H](C)CN(C(C)=O)[C@H](C)CO3)c1 | x | x | 2 | -13 | x
O=C(OCC12CC3CC(CC(C3)C1)C2)c1ccc(NCc2cc(O)ccc2O)cc1 | 86 | 13 | 157* | 1 | -4
FC(F)(F)c1cc(-c2ccccc2)nc(-n2cc(Cl)cn2)n1 | 92 | 0 | 51* | -5 | 0
COc1cccc(-c2ccccc2[C@H]2[C@@H](CO)N(C(=O)Cc3ccccc3)[C@H]2C#N)c1 | x | x | -21 | x | x
COc1cc(NC(=S)N2CCN(CCO)CC2)c(OC)cc1Cl | 104 | 5 | 0 | x | 0
Cc1[nH]n(-c2ccccc2)c(=O)c1C(c1cccc([N+](=O)[O-])c1)c1c(C)[nH]n(-c2ccccc2)c1=O | 110 | 1 | -24 | x | 2
Cc1coc2c1c(C)cc1oc(=O)c(CC(=O)NCCC(=O)O)c(C)c12 | 88 | 20* | 3 | -18 | 0

Screening data: PubChem, several laboratories
